PubChem BioAssay AID588853 (National Center for Advancing Translational Sciences (NCATS), 2011)
Active and inactive are the calls of the source.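 How the source made its calls: active means glucocerebrosidase seen by eye moving to lysosomes in immunostained patient skin cells after 5 µM compound; inconclusive means microscope result judged unclear; inactive means no movement seen.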

Biological target: Lysosomal acid glucosylceramidase (Homo sapiens) (UniProt P04062)
Experiment: qHTS for Activators of Human Glucocerebrosidase as a Potential Chaperone Treatment of Gaucher Disease: Fibroblast Translocation
Settings: Gaucher patient fibroblasts, GCase lysosomal translocation, immunofluorescence
From the text: Glucocerebrosidase (GCase) catalyzes the hydrolysis of beta-glucocerebroside to glucose and ceramide in lysosomes. Mutations in the glucocerebrosidase gene result in Gaucher disease, an autosomal recessive lysosomal storage disorder. Many of the mutations encountered in patients with Gaucher disease are missense alterations that may cause misfolding, decreased stability and/or mistrafficking of this lysosomal protein. […] However, the enhancement of enzyme activity by the chaperone action of an enzyme inhibitor must be balanced against the direct inhibition of the enzyme. An enzyme activator could also function as a chaperone by binding to the enzyme and helping to correct its misfolding and mistrafficking. Activators for GCase have not yet been identified, and they may have better therapeutic potential than inhibitors. Therefore the discovery and development of chemical activators may provide a new strategy for the chaperone therapy. The probe that has been identified was tested in a chaperone translocation experiment in human fibroblasts. This assay attempts to quantitate translocated glucocerebrosidase protein in patient-derived fibroblasts following extended compound incubation. The fibroblasts tested in this experiment were homozygous either for N370S glucocerebrosidase or wildtype GCase. NIH Chemical Genomics Center [NCGC] […]

Chain of Lysosomal acid glucosylceramidase (Homo sapiens) (P04062 whole entry N409S): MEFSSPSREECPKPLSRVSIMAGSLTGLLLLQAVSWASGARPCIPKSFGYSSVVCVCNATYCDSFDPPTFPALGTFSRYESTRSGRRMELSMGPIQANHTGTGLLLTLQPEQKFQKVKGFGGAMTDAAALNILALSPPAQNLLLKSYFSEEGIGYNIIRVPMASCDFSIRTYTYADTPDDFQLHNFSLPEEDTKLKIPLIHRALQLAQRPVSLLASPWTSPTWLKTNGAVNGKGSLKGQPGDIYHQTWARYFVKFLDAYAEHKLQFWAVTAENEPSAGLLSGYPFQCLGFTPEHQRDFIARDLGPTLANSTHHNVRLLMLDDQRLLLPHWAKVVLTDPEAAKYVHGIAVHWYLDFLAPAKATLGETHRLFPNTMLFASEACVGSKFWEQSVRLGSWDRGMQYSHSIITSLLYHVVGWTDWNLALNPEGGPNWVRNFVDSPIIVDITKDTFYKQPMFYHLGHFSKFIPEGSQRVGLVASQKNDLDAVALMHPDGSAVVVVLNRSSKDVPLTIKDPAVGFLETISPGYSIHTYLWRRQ

| Compound | outcome |
| --- | --- |
| C#Cc1ccc(NC(=O)c2cnn3c(C)cc(C)nc23)cc1 | active; yes |
| CN(C(=O)CNC(=O)c1ccccc1OCC(=O)Nc1ccc(Br)cc1)c1ccccc1 | active; yes |
